In the supplement of paper PMC6555819 one finds PBM binding z-score data, which are given here for 11 sequences.

Common to all, as to assay: PBM binding z-score (relative to random genomic background probes); higher = stronger binding; sequences stand for … in GC…GCGATTGACAGCGTAGAATGAAGG
The test system of assay [1] is PPARg:RXRa DBDmut IVT, anti-RXR (DBD mutation: RXRa K156A/R161A, NR concentration 270 nM, RXRa partner concentration 90 nM). An outline of the steps: (§1)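 Ligand-free nuclear receptor dimers were bound for 1 h to custom Agilent 4×180K protein-binding microarrays. Detection used antibodies against each partner (one per run). Binding z-scores rest on regression-normalized fluorescence, with random background probes as the reference.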

The test system of assay [2] is PPARg:RXRa IVT, anti-PPARg (NR concentration 270 nM, RXRa partner concentration 90 nM). An outline of the steps: as §1
Assay [3] deals with PPARg DBDmut:RXRa IVT, anti-PPARg (DBD mutation: PPARg1 K132A/R137A, NR concentration 270 nM, RXRa partner concentration 90 nM). An outline of the steps: as §1
Assay [4] has as its system PPARg DBDmut IVT, anti-PPARg (DBD mutation: PPARg1 K132A/R137A, NR concentration 270 nM). An outline of the steps: as §1
Assay [5] deals with PPARg homodimer (NR concentration 180 nM). An outline of the steps: as §1
Assay [6] has as its system PXR:RXRa (NR concentration 270 nM, RXRa partner concentration 90 nM). An outline of the steps:
as §1

Assay [7] has as its system PXR homodimer (NR concentration 270 nM). An outline of the steps:
as §1

Assay [8] relates to RARa:RXR (NR concentration 270 nM, RXRa partner concentration 90 nM). An outline of the steps:
as §1

Assay [9] relates to RARa homodimer (NR concentration 270 nM). An outline of the steps: as §1
Assay [10] relates to RARb:RXRa (NR concentration 270 nM, RXRa partner concentration 90 nM). An outline of the steps:
as §1

With TCTCGGAAGACACGAAAGGTCAGAGCTCGACATC, the PBM binding z-score in [1] is 2; in assay [2], 1.27; in [3] it was 0.544; in [4], -0.207; in assay [5] it was 3.09; in assay [6], 3.58. The PBM binding z-score in assay [7] is 0.388; in [8], 4.27; in assay [9] it was 1.14; in assay [10], 3.73.

Consider GCTCGAAGGACAAGGTCAGAGCTTTGTCCGTAGA, for which the PBM binding z-score in assay [1] was -0.135; in assay [2], 0.583; in assay [3], -0.7; in assay [4], -0.691; in assay [5], 0.73; in assay [6], 1.59. Also, the PBM binding z-score in [7] was -0.626; in assay [8], 2.28; in assay [9] it was -0.618; in assay [10], 3.44.

As to CTAACTAGGTCATCCAGGACAGTGAATACATTGA, the PBM binding z-score in assay [1] worked out at 8.55; in assay [2], 8.68; in assay [3], 3.4; in assay [4], 1.83; in assay [5] it was 2.45; in assay [6] it was 2.07. For the same sequence, the PBM binding z-score in [7] came out at 1.37; in assay [8], 2.83; in assay [9] it was 0.768; in assay [10] it was 3.88.

Regarding TCATATAGGTAAAAGTTGAAAGTCGGTGTGGTAA, the PBM binding z-score in [1] was found to be 4.15; in [2], 3.58; in [3], 0.876; in [4], 1.75; in assay [5], 1.63; in assay [6], 0.929. In addition, the PBM binding z-score in assay [7] was found to be 0.491; in assay [8], 1.56; in assay [9], 1.48; in [10], 1.04.

As to GCTAGTTGGGCAGTAAAAGGTCACACACCGGTCG, the PBM binding z-score in [1] was 0.484; in assay [2] it was 2.09; in assay [3], -0.128; in assay [4], -0.41; in assay [5], 4.82; in assay [6], 5.1. The PBM binding z-score in assay [7] was determined as 1.13; in [8], 6.26; in [9], 2.32; in assay [10], 4.16.

For TCGAGTAGGTTACCAATGGGGCCTTCAGCTTTCT, the PBM binding z-score in assay [1] was 3.36; in [2] it was 2.22; in assay [3] it was -0.652; in assay [4], -1.23; in assay [5], -0.653; in [6], -0.289. Further, the PBM binding z-score in assay [7] was -1.01; in assay [8], 0.0831; in assay [9], -1.27; in [10] it was 0.653.

Turning to GTACCAAGGTGAATAGGTCGTAGATGAGTAGGCG, the PBM binding z-score in assay [1] was 1.69; in [2], 2.84; in assay [3] it was -0.433; in assay [4], -0.143; in [5] it was 0.982; in assay [6], 0.659. Besides, the PBM binding z-score in assay [7] is -0.144; in assay [8], 1.8; in assay [9], 0.467; in assay [10], 2.17.

With TTACCAAGGTGAAGGTAGTTGATCCCTCTGTAGA, the PBM binding z-score in assay [1] is 2.05; in [2], 2.3; in assay [3] it was -0.207; in assay [4], -0.0185; in assay [5] it was 0.00789; in assay [6] it was 0.456. Also, the PBM binding z-score in [7] is -0.74; in [8], 0.351; in assay [9], -0.156; in assay [10], 1.35.

For the sequence TCGAGTAGGTTATTCGGGGCATTCAGCCAACATA, the PBM binding z-score in assay [1] was 3.04; in assay [2], 2.49; in assay [3], -0.276; in assay [4] it was -0.446; in [5], -0.00227; in [6], 0.948. For the same sequence, the PBM binding z-score in [7] was 0.669; in [8] it was 0.746; in [9], -0.612; in assay [10], 0.781.

As to AATACAGGGTCACTAGTCCAGAGTAGGTACGAAT, the PBM binding z-score in assay [1] stood at 3.25; in assay [2] it was 4.67; in [3], 0.95; in assay [4], 0.987; in assay [5], 1.66; in assay [6], 2.97. Further, the PBM binding z-score in assay [7] turned out to be 0.58; in assay [8], 3.7; in assay [9], 1.03; in assay [10] it was 3.99.

As to TCTTGTAGATCAAGCAGGTTAAGAATGCCTGAGT, the PBM binding z-score in assay [1] is 1.49; in assay [2], 0.313; in assay [3], -0.142; in assay [4] it was 0.577; in assay [5], -0.335; in assay [6], 0.291. Also, the PBM binding z-score in [7] is -0.153; in assay [8], 0.248; in [9], -0.193; in [10], 0.0521.
